Test results: PubChem BioAssay (Tox21)
Several values for one entry are separate records, joined by “and”; a condition that tells them apart may be missing. Identical values can stand only once. Inconclusive results are not listed. Where a structure was tested more than once in an assay, its records may differ in their call. Activity calls are given as the source filed them. Calls come from the whole dose curve; as a rule, active = well fitted inhibition curve with a large enough effect in the signal ratio in the repeat runs; inconclusive = weak or mixed curves, or effect the other way; inactive = flat fitted curve, though single readings scatter; the % refers to the signal ratio.

Assay: qHTS assay for small molecule disruptors of the mitochondrial membrane potential (AID 720635)
Settings: HepG2 mitochondrial membrane potential, Mito-MPS dye ratio; series mostly up to 83.2 µM; ratio activity, negative = MMP loss: at the top concentration
Procedure, shortened: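 HepG2 cells exposed to compound 1 hr at 37C, then Mito-MPS dye 30 min. Ratio read of aggregate (540/590 nm) versus monomer (490/535 nm) fluorescence.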
% is set by controls: 0 for no effect and ±100 for the full control effect; potency is the fitted concentration of half-maximal effect.

SMILES | ratio activity, negative = MMP loss | Potency
COC1=C(OC)C(=O)C(C/C=C(\C)CC/C=C(\C)CC/C=C(\C)CC/C=C(\C)CC/C=C(\C)CC/C=C(\C)CC/C=C(\C)CC/C=C(\C)CC/C=C(\C)CCC=C(C)C)=C(C)C1=O | 3.74% (inactive) | 
COC(=O)C(CN)c1c[nH]c2ccc(OC)cc12 (configuration not stated) | -17.3% (inactive) | 
CC(C)CCC[C@@H](C)[C@H]1CC[C@H]2[C@@H]3CC=C4C[C@@H](O)CC[C@]4(C)[C@H]3CC[C@]12C | 11.7% (inactive) | 
C=N[C@@H](C(=O)N[C@@H]1C(=O)N2[C@@H]1SC(C)(C)[C@@H]2C(=O)O)c1ccccc1 | 15.2% (inactive) | 
Cc1c(O)c(=O)ccn1C | -8.24% (inactive) | 
CCOC(=O)COc1ccc2c(=O)cc(-c3ccccc3)oc2c1 |  | 7.5 µM (active)
O=C1[O][Bi][O]c2ccccc21 | -19.3% (inactive) | 
O=P(O)(O)CP(=O)(O)O | 7.3% (inactive) | 
CC12CCC(C1)C(C)(C)C2=O (configuration not stated) | -10.4% (inactive) | 
CC(=O)Nc1ccc(OC(C)=O)cc1 | -14.1% (inactive) | 
CCN(CC)CCOC[C@H]1O[C@@H](O)[C@H](OCCN(CC)CC)[C@@H](O)[C@@H]1O | 9.36% (inactive) | 
OCC1(CO)COC(C(Cl)(Cl)Cl)OC1 | 24.5% (inactive) | 
C=C1[C@H](CO)[C@@H](O)C[C@@H]1n1cnc2c(=O)[nH]c(N)nc21 | 29.7% (inactive) | 
O=S(=O)(O)CC(S)CS (configuration not stated) | -6.18% (inactive) | 
COc1ccc(/C=N/NC(=O)c2ccncc2)c(C(=O)O)c1OC | 15.9% (inactive) | 
CCCCCCCCCCCCCCCCCCOCC(COP(=O)([O-])OCC[N+](C)(C)C)OC (configuration not stated) | 22.5% (inactive) | 
NC(=O)CC[C@@H]1NC(=O)[C@H](Cc2ccccc2)NC(=O)[C@H](Cc2ccc(O)cc2)NC(=O)[C@@H](N)CSSC[C@@H](C(=O)N2CCC[C@H]2C(=O)N[C@@H](CCCN=C(N)N)C(=O)NCC(N)=O)NC(=O)[C@H](CC(N)=O)NC1=O | -11% (inactive) | 
CCC[C@@H]1C[C@@H](C(=O)N[C@@H]([C@H]2O[C@H](SC)[C@H](OP(=O)(O)O)[C@@H](O)[C@H]2O)[C@H](C)Cl)N(C)C1 |  | inactive
C[C@H](NCCc1ccc(O)cc1)[C@H](O)c1ccc(O)cc1 | 11.1% (inactive) | 

SMILES | ratio activity, negative = MMP loss | Potency
CC(C)(COP(=O)(O)OP(=O)(O)OC[C@H]1O[C@@H](n2cnc3c(N)ncnc32)[C@H](O)[C@@H]1OP(=O)(O)O)C(O)C(=O)NCCC(=O)NCCS (some centres not stated) | -26.1% (inactive) | 
CC(CNC(=O)c1cccnc1)NC(=O)c1cccnc1 (configuration not stated) | -5.9% (inactive) | 
O=C(O)c1cc(O)c2c(c1)[C@H]([C@H]1c3cc(C(=O)O)cc(O)c3C(=O)c3c(O[C@@H]4O[C@H](CO)[C@@H](O)[C@H](O)[C@H]4O)cccc31)c1cccc(O[C@@H]3O[C@H](CO)[C@@H](O)[C@H](O)[C@H]3O)c1C2=O | 21.7% (inactive) | 
C=CCN1C(=O)C(CC(C)C)NC1=S (configuration not stated) | 11.8% (inactive) | 
C[C@H](O)CN(C)C | -12.8% (inactive) | 
CNC(=O)OCc1cccc(COC(=O)NC)n1 | -17% (inactive) | 
NC(=O)[C@H]1O[C@@H](O)[C@H](O)[C@@H](O)[C@@H]1O | 10.4% (inactive) | 
O=P(O)(O)C(O)(Cn1ccnc1)P(=O)(O)O | -8.56% (inactive) | 
NC(=O)[C@@H]1C[C@]2(NC(=O)NC2=O)c2cc(F)ccc2O1 | -7.09% (inactive) | 
COc1ccc([C@@H]2CC(=O)c3c(O)cc(O[C@@H]4O[C@H](CO[C@@H]5O[C@@H](C)[C@H](O)[C@@H](O)[C@H]5O)[C@@H](O)[C@H](O)[C@H]4O)cc3O2)cc1O | -19.5% [at 39.1 µM] (inactive) | 
CC[C@H]1OC(=O)C[C@@H](O)[C@H](C)[C@@H](O[C@@H]2O[C@H](C)[C@@H](O[C@H]3C[C@@](C)(O)[C@@H](O)[C@H](C)O3)[C@H](N(C)C)[C@H]2O)[C@@H](CC=O)C[C@@H](C)C(=O)/C=C/C(C)=C/[C@@H]1CO[C@@H]1O[C@H](C)[C@@H](O)[C@@H](OC)[C@H]1OC |  | inactive
NC(=O)C1c2ccccc2CCc2ccccc21 | 11.7% (inactive) | 
CC(C)=CCC/C(C)=C/CC/C(C)=C/CC/C(C)=C/CC1=C(C)C(=O)c2ccccc2C1=O |  | inactive and 13.3 µM (active)
COc1cc2c(c(OC)c1OC)-c1c(cc3c(c1OC)OCO3)C[C@@H](C)[C@](C)(O)C2 |  | inactive
O=C1CCC(c2ccccc2)(C2CCN(Cc3ccccc3)CC2)C(=O)N1 (configuration not stated) | -10.5% (inactive) | 
O=C(Cn1cnnn1)N[C@@H]1C(=O)N2C(C(=O)O)=C(CSc3nncs3)CS[C@H]12 |  | inactive
CN[C@H](CC(C)C)C(=O)N[C@H]1C(=O)N[C@@H](CC(N)=O)C(=O)N[C@H]2C(=O)N[C@H]3C(=O)N[C@H](C(=O)N[C@@H](C(=O)O)c4cc(O)cc(O)c4-c4cc3ccc4O)[C@H](O)c3ccc(c(Cl)c3)Oc3cc2cc(c3O[C@@H]2O[C@H](CO)[C@@H](O)[C@H](O)[C@H]2O[C@H]2C[C@](C)(N)C(O)[C@H](C)O2)Oc2ccc(cc2Cl)[C@H]1O (some centres not stated) |  | inactive
CC[C@H]1OC(=O)[C@H](C)C(=O)[C@H](C)[C@@H](O[C@@H]2O[C@H](C)C[C@H](N(C)C)[C@H]2O)[C@](C)(OC)C[C@@H](C)C(=O)[C@H](C)[C@H]2N(CCCCn3cnc(-c4cccnc4)c3)C(=O)O[C@]12C |  | inactive
